# Reference: article PMC11006913
# Columns and labels:
# Experiment in all cases: PBM; 200 nM protein, PBS
# Settings in all cases: dsDNA, one strand shown
# HOXA4 [1] = target: HOXA4 (Homo sapiens, UniProt Q00056 201-287, W262R)
# HOXB6 [2] = target: HOXB6 (Homo sapiens, UniProt P17509 132-218, K202E)
# HOXA4 [3] = target: HOXA4 (Homo sapiens, UniProt Q00056 201-287, R217L)
# HOXA4 [4] = target: HOXA4 (Homo sapiens, UniProt Q00056 201-287)
# HOXA4 [5] = target: HOXA4 (Homo sapiens, UniProt Q00056 201-287, W262F)
# HOXB6 [6] = target: HOXB6 (Homo sapiens, UniProt P17509 132-218)
# PITX2 = PITX2 (Homo sapiens, UniProt Q99697 72-157)
# ALX3 [7] = target: ALX3 (Homo sapiens, UniProt O95076 139-225, N203Q)
# ALX3 [8] = target: ALX3 (Homo sapiens, UniProt O95076 139-225)
# ALX3 [9] = target: ALX3 (Homo sapiens, UniProt O95076 139-225, L168Q)
# ALX3 [10] = target: ALX3 (Homo sapiens, UniProt O95076 139-225, L168V)
# ALX3 [11] = target: ALX3 (Homo sapiens, UniProt O95076 139-225, N203S)
# NKX2-6 = target: T1, NKX2-6 (Homo sapiens, UniProt A6NCS4 118-204, R150C)
# T1 sequence: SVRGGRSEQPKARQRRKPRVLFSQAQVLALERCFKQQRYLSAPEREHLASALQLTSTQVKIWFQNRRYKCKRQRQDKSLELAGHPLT
# HOXA4 (Homo sapiens, UniProt Q00056 201-287, R217L), sequence (Q00056 201-287 R217L): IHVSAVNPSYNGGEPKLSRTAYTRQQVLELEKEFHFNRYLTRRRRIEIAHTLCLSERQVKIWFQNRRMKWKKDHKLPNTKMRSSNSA
# HOXA4 (Homo sapiens, UniProt Q00056 201-287, W262F), sequence (Q00056 201-287 W262F): as the sequence (Q00056 201-287 R217L) above, with L17R, W62F counted along it
# HOXA4 (Homo sapiens, UniProt Q00056 201-287), sequence (Q00056 201-287): as the sequence (Q00056 201-287 R217L) above, with L17R counted along it
# HOXA4 (Homo sapiens, UniProt Q00056 201-287, W262R), sequence (Q00056 201-287 W262R): as the sequence (Q00056 201-287 R217L) above, with L17R, W62R counted along it
# ALX3 (Homo sapiens, UniProt O95076 139-225, L168V), sequence (O95076 139-225 L168V): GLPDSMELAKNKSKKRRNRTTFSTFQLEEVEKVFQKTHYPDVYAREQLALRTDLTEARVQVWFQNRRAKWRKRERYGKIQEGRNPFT
# HOXB6 (Homo sapiens, UniProt P17509 132-218, K202E), sequence (P17509 132-218 K202E): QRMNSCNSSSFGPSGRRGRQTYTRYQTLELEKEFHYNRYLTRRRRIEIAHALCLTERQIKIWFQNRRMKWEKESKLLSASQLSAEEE
# ALX3 (Homo sapiens, UniProt O95076 139-225, L168Q), sequence (O95076 139-225 L168Q): as the sequence (O95076 139-225 L168V) above, with V30Q counted along it
# ALX3 (Homo sapiens, UniProt O95076 139-225), sequence (O95076 139-225): as the sequence (O95076 139-225 L168V) above, with V30L counted along it
# ALX3 (Homo sapiens, UniProt O95076 139-225, N203Q), sequence (O95076 139-225 N203Q): as the sequence (O95076 139-225 L168V) above, with V30L, N65Q counted along it
# ALX3 (Homo sapiens, UniProt O95076 139-225, N203S), sequence (O95076 139-225 N203S): as the sequence (O95076 139-225 L168V) above, with V30L, N65S counted along it
# HOXB6 (Homo sapiens, UniProt P17509 132-218), sequence (P17509 132-218): as the sequence (P17509 132-218 K202E) above, with E71K counted along it
sequence,measurement,setting,value
CCCCCTAG,binding signal,HOXA4 [1],"9.8 upbm affinity estimate (log intensity, higher = more binding, comparable within an allelic series)"
same,binding signal,HOXB6 [2],"8.81 upbm affinity estimate (log intensity, higher = more binding, comparable within an allelic series)"
same,binding signal,HOXA4 [3],"9.86 upbm affinity estimate (log intensity, higher = more binding, comparable within an allelic series)"
same,binding signal,HOXA4 [4],"9.77 upbm affinity estimate (log intensity, higher = more binding, comparable within an allelic series)"
same,binding signal,HOXA4 [5],"9.73 upbm affinity estimate (log intensity, higher = more binding, comparable within an allelic series)"
same,binding signal,HOXB6 [6],"8.86 upbm affinity estimate (log intensity, higher = more binding, comparable within an allelic series)"
GCGGTCAC,binding signal,HOXA4 [1],"9.83 upbm affinity estimate (log intensity, higher = more binding, comparable within an allelic series)"
same,binding signal,HOXA4 [3],"9.77 upbm affinity estimate (log intensity, higher = more binding, comparable within an allelic series)"
same,binding signal,PITX2,"7.97 upbm affinity estimate (log intensity, higher = more binding, comparable within an allelic series)"
same,binding signal,HOXA4 [4],"9.75 upbm affinity estimate (log intensity, higher = more binding, comparable within an allelic series)"
same,binding signal,HOXA4 [5],"9.9 upbm affinity estimate (log intensity, higher = more binding, comparable within an allelic series)"
CCGGCTCC,binding signal,HOXA4 [1],"9.74 upbm affinity estimate (log intensity, higher = more binding, comparable within an allelic series)"
same,binding signal,HOXA4 [3],"9.52 upbm affinity estimate (log intensity, higher = more binding, comparable within an allelic series)"
same,binding signal,ALX3 [7],"7.7 upbm affinity estimate (log intensity, higher = more binding, comparable within an allelic series)"
same,binding signal,HOXA4 [4],"9.48 upbm affinity estimate (log intensity, higher = more binding, comparable within an allelic series)"
same,binding signal,ALX3 [8],"7.5 upbm affinity estimate (log intensity, higher = more binding, comparable within an allelic series)"
same,binding signal,ALX3 [9],"7.65 upbm affinity estimate (log intensity, higher = more binding, comparable within an allelic series)"
same,binding signal,ALX3 [10],"7.64 upbm affinity estimate (log intensity, higher = more binding, comparable within an allelic series)"
same,binding signal,HOXA4 [5],"9.75 upbm affinity estimate (log intensity, higher = more binding, comparable within an allelic series)"
same,binding signal,ALX3 [11],"7.7 upbm affinity estimate (log intensity, higher = more binding, comparable within an allelic series)"
AGGGACGG,binding signal,HOXA4 [1],"9.81 upbm affinity estimate (log intensity, higher = more binding, comparable within an allelic series)"
same,binding signal,HOXA4 [3],"9.83 upbm affinity estimate (log intensity, higher = more binding, comparable within an allelic series)"
same,binding signal,NKX2-6,"9.6 upbm affinity estimate (log intensity, higher = more binding, comparable within an allelic series)"
same,binding signal,HOXA4 [4],"9.78 upbm affinity estimate (log intensity, higher = more binding, comparable within an allelic series)"
same,binding signal,HOXA4 [5],"9.93 upbm affinity estimate (log intensity, higher = more binding, comparable within an allelic series)"
AGTAATTC,binding signal,HOXA4 [1],"10.4 upbm affinity estimate (log intensity, higher = more binding, comparable within an allelic series)"
same,binding signal,HOXA4 [4],"11.6 upbm affinity estimate (log intensity, higher = more binding, comparable within an allelic series)"
ACGTTTAG,binding signal,HOXA4 [1],"10.2 upbm affinity estimate (log intensity, higher = more binding, comparable within an allelic series)"
same,binding signal,HOXA4 [4],"11 upbm affinity estimate (log intensity, higher = more binding, comparable within an allelic series)"
CCTGCTCC,binding signal,HOXA4 [1],"9.98 upbm affinity estimate (log intensity, higher = more binding, comparable within an allelic series)"
same,binding signal,HOXA4 [3],"9.88 upbm affinity estimate (log intensity, higher = more binding, comparable within an allelic series)"
same,binding signal,HOXA4 [4],"9.83 upbm affinity estimate (log intensity, higher = more binding, comparable within an allelic series)"
same,binding signal,HOXA4 [5],"9.97 upbm affinity estimate (log intensity, higher = more binding, comparable within an allelic series)"
CCGGCACG,binding signal,HOXA4 [1],"9.89 upbm affinity estimate (log intensity, higher = more binding, comparable within an allelic series)"
same,binding signal,HOXA4 [3],"9.91 upbm affinity estimate (log intensity, higher = more binding, comparable within an allelic series)"
same,binding signal,HOXA4 [4],"9.85 upbm affinity estimate (log intensity, higher = more binding, comparable within an allelic series)"
same,binding signal,HOXA4 [5],"9.93 upbm affinity estimate (log intensity, higher = more binding, comparable within an allelic series)"
CACACCGG,binding signal,HOXA4 [1],"9.76 upbm affinity estimate (log intensity, higher = more binding, comparable within an allelic series)"
same,binding signal,HOXA4 [3],"9.68 upbm affinity estimate (log intensity, higher = more binding, comparable within an allelic series)"
same,binding signal,HOXA4 [4],"9.76 upbm affinity estimate (log intensity, higher = more binding, comparable within an allelic series)"
same,binding signal,HOXA4 [5],"9.81 upbm affinity estimate (log intensity, higher = more binding, comparable within an allelic series)"
